# Reference: article PMC7862700, “An all-to-all approach to the identification of sequence-specific readers for epigenetic DNA modifications on cytosine”
# How the values were obtained:
# Assay in all cases: DAPPL (digital affinity profiling via proximity ligation, sequencing); 10 mM Tris-HCl pH 7.5, 50 mM NaCl, 1 mM DTT, 4% glycerol, room temperature, 30 min; GST-TFs on glutathione beads, 16-mer random dsDNA library, 0.1% formaldehyde crosslink after washing; high values mean tight binding
# FLI1 = biological target: T1, FLI1 (Homo sapiens, UniProt Q01543 1-452); settings: protein: recombinant; tags: N-terminal GST; dsDNA, one strand shown
# T1 sequence: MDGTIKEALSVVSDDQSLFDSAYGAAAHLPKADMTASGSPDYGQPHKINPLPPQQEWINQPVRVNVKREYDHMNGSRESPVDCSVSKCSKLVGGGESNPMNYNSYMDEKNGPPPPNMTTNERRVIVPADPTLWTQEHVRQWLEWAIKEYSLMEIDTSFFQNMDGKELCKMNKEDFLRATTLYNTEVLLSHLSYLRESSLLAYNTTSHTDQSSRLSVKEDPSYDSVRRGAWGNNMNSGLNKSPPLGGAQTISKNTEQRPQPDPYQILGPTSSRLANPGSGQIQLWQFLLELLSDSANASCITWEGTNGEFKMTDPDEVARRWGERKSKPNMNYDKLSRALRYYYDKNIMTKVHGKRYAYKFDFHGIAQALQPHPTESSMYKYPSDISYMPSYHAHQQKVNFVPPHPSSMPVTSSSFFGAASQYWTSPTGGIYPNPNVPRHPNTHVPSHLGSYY
# How it was run: (§1)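 Binding signal is given per hexamer as its read frequency for a factor divided by its frequency in the tag-only sample. GST-fused human transcription factors were expressed in yeast, captured on glutathione beads, barcoded with DNA and pooled with that sample, then incubated with 200 nmole of a 16-mer random double-stranded DNA library in Tris/NaCl/DTT/glycerol buffer for 30 min at room temperature. The pools were then washed, crosslinked, proximity-ligated, amplified by PCR and sequenced on an Illumina NextSeq500.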
# ELK1 = biological target: T2, ELK1 (Homo sapiens, UniProt P19419 1-428); settings: protein: recombinant; tags: N-terminal GST; dsDNA, one strand shown
# T2 sequence: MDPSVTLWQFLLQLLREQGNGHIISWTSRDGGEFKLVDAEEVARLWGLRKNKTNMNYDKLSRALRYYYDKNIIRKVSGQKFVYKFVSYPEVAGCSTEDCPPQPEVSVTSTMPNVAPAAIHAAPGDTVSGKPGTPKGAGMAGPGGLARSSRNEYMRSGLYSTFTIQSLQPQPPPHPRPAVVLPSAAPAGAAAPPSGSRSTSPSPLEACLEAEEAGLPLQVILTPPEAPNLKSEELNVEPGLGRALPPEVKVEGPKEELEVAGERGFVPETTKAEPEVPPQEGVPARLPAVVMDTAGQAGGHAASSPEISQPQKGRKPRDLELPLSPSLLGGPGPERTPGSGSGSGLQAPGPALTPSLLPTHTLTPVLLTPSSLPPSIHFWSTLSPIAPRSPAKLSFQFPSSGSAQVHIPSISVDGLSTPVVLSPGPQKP
# How it was run: as §1
# GABPA = biological target: T3, GABPA (Homo sapiens, UniProt Q06546 1-454); settings: protein: recombinant; tags: N-terminal GST; dsDNA, one strand shown
# T3 sequence: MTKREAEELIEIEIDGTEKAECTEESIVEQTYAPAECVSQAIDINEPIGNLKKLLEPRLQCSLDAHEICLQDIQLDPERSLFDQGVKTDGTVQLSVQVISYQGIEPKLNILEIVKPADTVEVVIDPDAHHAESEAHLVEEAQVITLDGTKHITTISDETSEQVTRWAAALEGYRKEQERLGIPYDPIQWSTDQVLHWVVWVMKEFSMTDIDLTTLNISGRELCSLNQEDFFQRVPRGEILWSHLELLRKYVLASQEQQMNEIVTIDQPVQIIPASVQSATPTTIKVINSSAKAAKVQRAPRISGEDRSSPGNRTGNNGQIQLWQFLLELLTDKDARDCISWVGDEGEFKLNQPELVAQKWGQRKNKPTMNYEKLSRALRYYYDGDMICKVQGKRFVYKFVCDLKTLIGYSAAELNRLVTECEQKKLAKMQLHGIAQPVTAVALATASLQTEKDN
# How it was run: as §1
# ERG = biological target: T4, ERG (Homo sapiens, UniProt P11308 1-479); settings: protein: recombinant; tags: N-terminal GST; dsDNA, one strand shown
# T4 sequence: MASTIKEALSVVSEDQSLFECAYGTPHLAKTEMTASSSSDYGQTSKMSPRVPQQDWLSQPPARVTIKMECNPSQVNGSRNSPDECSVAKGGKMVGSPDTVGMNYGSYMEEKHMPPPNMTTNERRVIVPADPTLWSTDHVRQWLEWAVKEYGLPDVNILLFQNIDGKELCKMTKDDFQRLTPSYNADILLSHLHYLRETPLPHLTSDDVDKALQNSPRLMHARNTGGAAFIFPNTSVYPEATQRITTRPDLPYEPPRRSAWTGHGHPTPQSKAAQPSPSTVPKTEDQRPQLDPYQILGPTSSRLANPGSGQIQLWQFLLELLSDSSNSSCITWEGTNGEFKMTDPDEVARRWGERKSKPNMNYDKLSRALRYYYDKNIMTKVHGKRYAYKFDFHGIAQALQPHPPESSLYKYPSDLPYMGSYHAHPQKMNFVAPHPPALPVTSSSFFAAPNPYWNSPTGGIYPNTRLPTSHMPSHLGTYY
# How it was run: as §1
# ELF1 = ELF1 (Homo sapiens, UniProt P32519 1-619); settings: protein: recombinant; tags: N-terminal GST; dsDNA, one strand shown
# How it was run: as §1
# EHF = biological target: T5, EHF (Homo sapiens, UniProt Q9NZC4 1-300); settings: protein: recombinant; tags: N-terminal GST; dsDNA, one strand shown
# T5 sequence: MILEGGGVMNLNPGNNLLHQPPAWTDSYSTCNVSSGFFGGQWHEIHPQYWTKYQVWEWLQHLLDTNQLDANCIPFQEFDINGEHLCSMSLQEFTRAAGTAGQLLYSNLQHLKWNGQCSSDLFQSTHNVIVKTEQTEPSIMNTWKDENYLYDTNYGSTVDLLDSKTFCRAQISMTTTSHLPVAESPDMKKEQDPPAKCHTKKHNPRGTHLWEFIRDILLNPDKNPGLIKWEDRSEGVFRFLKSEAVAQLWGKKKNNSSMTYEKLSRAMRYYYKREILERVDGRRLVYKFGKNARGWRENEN
# How it was run: as §1
# SPI1 = SPI1 (Homo sapiens, UniProt P17947 1-270); settings: protein: recombinant; tags: N-terminal GST; dsDNA, one strand shown
# How it was run: as §1
# SPIB = SPIB (Homo sapiens, UniProt Q01892 1-262); settings: protein: recombinant; tags: N-terminal GST; dsDNA, one strand shown
# How it was run: as §1
# ELK3 = biological target: T6, ELK3 (Homo sapiens, UniProt P41970 1-407); settings: protein: recombinant; tags: N-terminal GST; dsDNA, one strand shown
# T6 sequence: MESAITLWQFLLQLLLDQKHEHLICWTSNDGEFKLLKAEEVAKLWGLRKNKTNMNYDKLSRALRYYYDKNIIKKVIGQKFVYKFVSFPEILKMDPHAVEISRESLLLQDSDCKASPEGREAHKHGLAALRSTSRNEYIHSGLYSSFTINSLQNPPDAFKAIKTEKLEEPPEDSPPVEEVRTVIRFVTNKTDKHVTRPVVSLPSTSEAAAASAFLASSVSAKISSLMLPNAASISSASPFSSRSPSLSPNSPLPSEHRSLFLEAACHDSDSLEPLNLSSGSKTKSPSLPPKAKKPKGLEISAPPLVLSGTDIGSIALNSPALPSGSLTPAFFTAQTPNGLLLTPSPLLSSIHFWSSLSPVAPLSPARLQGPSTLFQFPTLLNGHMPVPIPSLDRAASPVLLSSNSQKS
# How it was run: as §1
# FEV = biological target: T7, FEV (Homo sapiens, UniProt Q99581 1-238); settings: protein: recombinant; tags: N-terminal GST; dsDNA, one strand shown
# T7 sequence: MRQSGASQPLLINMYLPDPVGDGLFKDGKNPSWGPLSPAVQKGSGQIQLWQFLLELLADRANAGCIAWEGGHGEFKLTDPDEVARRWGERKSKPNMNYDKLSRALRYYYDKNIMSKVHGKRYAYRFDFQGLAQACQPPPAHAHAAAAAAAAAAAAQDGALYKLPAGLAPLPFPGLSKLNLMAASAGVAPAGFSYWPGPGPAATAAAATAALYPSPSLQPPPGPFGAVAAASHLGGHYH
# How it was run: as §1
# ETV5 = ETV5 (Homo sapiens, UniProt P41161 1-510); settings: protein: recombinant; tags: N-terminal GST; dsDNA, one strand shown
# How it was run: as §1
# HSF1 = HSF1 (Homo sapiens, UniProt Q00613 1-529); settings: protein: recombinant; tags: N-terminal GST; chain copies: 3; dsDNA, one strand shown
# How it was run: as §1
# SPIC = biological target: T8, SPIC (Homo sapiens, UniProt Q8N5J4 1-248); settings: protein: recombinant; tags: N-terminal GST; dsDNA, one strand shown
# T8 sequence: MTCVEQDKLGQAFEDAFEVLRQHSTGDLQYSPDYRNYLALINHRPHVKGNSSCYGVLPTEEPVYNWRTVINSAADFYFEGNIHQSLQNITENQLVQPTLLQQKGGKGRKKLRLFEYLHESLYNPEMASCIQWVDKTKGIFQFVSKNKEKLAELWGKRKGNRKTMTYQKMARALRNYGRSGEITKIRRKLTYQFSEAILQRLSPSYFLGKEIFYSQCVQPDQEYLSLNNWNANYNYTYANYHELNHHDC
# How it was run: as §1
# ELF4 = ELF4 (Homo sapiens, UniProt Q99607 1-663); settings: protein: recombinant; tags: N-terminal GST; dsDNA, one strand shown
# How it was run: as §1
# ELK4 = biological target: T9, ELK4 (Homo sapiens, UniProt P28324-2 1-405); settings: protein: recombinant; tags: N-terminal GST; dsDNA, one strand shown
# T9 sequence: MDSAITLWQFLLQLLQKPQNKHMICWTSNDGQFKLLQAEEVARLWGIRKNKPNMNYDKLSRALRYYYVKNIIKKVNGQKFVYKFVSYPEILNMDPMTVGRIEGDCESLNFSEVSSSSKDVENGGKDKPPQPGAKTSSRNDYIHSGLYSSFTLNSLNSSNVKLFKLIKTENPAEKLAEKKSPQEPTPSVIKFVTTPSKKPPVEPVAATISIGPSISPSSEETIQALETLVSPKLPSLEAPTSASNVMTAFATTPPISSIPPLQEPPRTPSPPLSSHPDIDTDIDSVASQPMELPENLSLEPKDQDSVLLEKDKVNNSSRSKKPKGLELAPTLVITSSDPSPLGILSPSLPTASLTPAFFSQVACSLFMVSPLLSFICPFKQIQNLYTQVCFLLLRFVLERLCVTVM
# How it was run: as §1
# ETV2 = biological target: T10, ETV2 (Homo sapiens, UniProt O00321 1-342); settings: protein: recombinant; tags: N-terminal GST; dsDNA, one strand shown
# T10 sequence: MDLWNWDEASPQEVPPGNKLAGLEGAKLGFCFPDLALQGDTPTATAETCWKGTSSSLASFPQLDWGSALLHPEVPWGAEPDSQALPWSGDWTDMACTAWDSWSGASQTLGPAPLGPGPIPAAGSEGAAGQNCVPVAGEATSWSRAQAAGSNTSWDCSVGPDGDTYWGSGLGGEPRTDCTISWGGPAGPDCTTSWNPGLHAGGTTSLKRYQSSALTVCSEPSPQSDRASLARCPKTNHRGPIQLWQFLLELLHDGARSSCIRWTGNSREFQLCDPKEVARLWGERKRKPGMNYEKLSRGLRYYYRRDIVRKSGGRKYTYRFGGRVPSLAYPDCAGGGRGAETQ
# How it was run: as §1
# ELF3 = biological target: T11, ELF3 (Homo sapiens, UniProt P78545 1-371); settings: protein: recombinant; tags: N-terminal GST; dsDNA, one strand shown
# T11 sequence: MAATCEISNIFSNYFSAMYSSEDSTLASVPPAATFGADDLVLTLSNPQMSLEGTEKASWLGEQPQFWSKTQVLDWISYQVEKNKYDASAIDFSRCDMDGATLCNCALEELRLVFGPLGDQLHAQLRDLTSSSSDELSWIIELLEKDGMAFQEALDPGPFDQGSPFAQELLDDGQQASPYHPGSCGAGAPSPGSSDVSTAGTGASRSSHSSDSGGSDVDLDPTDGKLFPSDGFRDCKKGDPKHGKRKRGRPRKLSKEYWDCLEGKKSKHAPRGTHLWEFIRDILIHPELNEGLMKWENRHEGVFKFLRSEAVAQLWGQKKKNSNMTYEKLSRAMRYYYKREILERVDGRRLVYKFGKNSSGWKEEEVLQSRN
# How it was run: as §1
# CRX = CRX (Homo sapiens, UniProt O43186 1-299); settings: protein: recombinant; tags: N-terminal GST; dsDNA, one strand shown
# How it was run: as §1
# ETV1 = ETV1 (Homo sapiens, UniProt P50549 1-477); settings: protein: recombinant; tags: N-terminal GST; dsDNA, one strand shown
# How it was run: as §1
# Sequence of ETV1 (P50549 whole entry): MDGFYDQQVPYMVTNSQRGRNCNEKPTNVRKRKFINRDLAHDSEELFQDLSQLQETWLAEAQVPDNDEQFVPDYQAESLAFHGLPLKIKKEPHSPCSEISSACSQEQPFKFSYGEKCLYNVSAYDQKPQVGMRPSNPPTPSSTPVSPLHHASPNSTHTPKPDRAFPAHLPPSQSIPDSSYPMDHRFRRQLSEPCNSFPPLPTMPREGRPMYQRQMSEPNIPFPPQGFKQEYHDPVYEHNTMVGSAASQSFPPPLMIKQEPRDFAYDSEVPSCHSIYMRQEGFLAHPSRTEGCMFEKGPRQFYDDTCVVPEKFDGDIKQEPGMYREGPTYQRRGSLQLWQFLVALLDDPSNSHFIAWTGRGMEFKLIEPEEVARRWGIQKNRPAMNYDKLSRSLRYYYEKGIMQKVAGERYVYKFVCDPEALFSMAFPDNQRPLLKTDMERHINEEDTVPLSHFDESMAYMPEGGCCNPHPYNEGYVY
# Sequence of SPIB (Q01892 whole entry): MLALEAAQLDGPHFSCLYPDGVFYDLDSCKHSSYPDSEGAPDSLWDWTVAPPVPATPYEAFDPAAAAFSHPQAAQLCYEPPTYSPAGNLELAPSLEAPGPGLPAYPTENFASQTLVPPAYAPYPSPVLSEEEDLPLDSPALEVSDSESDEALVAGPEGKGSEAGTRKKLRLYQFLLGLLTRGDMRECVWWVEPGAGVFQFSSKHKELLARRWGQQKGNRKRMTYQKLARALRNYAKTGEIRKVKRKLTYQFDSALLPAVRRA
# Sequence of ETV5 (P41161 whole entry): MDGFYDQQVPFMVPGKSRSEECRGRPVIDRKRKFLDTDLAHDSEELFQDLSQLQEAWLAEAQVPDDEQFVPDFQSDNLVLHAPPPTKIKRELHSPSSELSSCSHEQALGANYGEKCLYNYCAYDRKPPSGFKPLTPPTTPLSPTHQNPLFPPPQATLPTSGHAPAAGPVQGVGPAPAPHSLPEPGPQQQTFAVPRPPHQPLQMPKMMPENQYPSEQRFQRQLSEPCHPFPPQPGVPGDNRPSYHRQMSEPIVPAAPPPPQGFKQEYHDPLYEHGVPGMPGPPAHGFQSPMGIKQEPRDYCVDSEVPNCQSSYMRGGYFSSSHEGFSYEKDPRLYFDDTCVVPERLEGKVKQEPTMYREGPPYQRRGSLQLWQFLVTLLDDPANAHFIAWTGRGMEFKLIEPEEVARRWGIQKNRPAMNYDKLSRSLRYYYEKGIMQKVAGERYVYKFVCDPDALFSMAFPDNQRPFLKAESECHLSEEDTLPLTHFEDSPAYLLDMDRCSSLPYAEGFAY
# Sequence of ELF1 (P32519 whole entry): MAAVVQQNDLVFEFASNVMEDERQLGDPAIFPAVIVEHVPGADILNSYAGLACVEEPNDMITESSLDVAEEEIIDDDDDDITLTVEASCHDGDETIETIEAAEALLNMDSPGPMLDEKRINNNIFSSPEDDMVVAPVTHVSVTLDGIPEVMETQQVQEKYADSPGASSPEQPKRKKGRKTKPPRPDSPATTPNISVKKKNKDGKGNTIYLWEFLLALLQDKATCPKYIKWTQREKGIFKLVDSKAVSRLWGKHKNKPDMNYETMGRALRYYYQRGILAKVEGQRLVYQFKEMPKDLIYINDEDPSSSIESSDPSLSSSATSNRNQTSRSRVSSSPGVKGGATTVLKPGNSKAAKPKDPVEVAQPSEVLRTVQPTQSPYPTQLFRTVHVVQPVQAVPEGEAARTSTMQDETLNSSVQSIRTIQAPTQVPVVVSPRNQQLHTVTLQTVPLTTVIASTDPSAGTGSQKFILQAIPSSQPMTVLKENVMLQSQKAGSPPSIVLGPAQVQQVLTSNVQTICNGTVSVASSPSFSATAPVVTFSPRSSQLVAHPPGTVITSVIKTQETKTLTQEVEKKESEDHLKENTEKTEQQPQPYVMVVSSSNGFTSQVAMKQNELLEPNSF
# Sequence of ELF4 (Q99607 whole entry): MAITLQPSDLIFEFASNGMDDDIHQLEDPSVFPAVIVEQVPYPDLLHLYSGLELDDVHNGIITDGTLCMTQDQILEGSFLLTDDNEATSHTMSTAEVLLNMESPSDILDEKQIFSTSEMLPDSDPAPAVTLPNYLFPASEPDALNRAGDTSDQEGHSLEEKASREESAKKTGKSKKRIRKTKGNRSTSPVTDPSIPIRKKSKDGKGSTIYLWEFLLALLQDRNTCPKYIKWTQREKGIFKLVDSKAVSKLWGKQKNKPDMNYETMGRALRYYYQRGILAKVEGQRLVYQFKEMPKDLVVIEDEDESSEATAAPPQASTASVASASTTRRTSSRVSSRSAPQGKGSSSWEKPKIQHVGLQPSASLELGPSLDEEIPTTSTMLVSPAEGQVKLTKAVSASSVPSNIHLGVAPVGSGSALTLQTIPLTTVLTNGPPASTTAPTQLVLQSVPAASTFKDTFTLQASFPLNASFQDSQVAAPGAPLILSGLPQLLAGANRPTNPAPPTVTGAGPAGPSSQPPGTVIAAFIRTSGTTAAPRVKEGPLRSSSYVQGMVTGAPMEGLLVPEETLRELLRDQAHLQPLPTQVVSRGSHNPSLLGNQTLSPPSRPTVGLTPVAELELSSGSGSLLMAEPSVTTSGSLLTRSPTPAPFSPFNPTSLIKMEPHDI
# Sequence of HSF1 (Q00613 whole entry): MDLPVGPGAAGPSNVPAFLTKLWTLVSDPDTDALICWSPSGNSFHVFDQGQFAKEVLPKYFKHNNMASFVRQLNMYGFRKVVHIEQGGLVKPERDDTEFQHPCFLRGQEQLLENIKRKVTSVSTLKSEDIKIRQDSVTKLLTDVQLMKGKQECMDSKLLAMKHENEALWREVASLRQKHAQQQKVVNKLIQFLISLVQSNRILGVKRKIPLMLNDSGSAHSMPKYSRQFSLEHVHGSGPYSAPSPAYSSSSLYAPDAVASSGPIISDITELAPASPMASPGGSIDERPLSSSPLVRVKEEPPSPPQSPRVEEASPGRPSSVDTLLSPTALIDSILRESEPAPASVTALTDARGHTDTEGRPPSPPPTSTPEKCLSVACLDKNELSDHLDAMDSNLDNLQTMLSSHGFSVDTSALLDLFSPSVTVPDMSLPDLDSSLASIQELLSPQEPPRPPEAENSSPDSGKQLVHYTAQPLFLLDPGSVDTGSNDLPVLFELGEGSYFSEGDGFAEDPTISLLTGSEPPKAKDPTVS
# Sequence of CRX (O43186 whole entry): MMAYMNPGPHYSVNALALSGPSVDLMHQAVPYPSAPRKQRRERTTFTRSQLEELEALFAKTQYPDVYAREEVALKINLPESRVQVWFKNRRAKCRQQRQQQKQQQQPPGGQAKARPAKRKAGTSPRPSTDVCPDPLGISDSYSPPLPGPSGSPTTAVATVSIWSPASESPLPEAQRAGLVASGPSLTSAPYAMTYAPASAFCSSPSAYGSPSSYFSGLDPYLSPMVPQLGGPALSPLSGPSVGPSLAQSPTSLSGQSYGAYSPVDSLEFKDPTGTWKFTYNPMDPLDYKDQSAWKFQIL
sequence,measurement,setting,value
TCCTTT,binding signal,FLI1,"1.64 fold enrichment (6-mer frequency, TF over GST control)"
same,binding signal,ELK1,"1.75 fold enrichment (6-mer frequency, TF over GST control)"
same,binding signal,GABPA,"1.72 fold enrichment (6-mer frequency, TF over GST control)"
same,binding signal,ERG,"1.79 fold enrichment (6-mer frequency, TF over GST control)"
same,binding signal,ELF1,"1.81 fold enrichment (6-mer frequency, TF over GST control)"
same,binding signal,EHF,"1.73 fold enrichment (6-mer frequency, TF over GST control)"
same,binding signal,SPI1,"1.83 fold enrichment (6-mer frequency, TF over GST control)"
same,binding signal,SPIB,"1.67 fold enrichment (6-mer frequency, TF over GST control)"
same,binding signal,ELK3,"1.81 fold enrichment (6-mer frequency, TF over GST control)"
same,binding signal,FEV,"1.69 fold enrichment (6-mer frequency, TF over GST control)"
same,binding signal,ETV5,"1.69 fold enrichment (6-mer frequency, TF over GST control)"
same,binding signal,HSF1,"1.57 fold enrichment (6-mer frequency, TF over GST control)"
same,binding signal,SPIC,"1.76 fold enrichment (6-mer frequency, TF over GST control)"
same,binding signal,ELF4,"1.77 fold enrichment (6-mer frequency, TF over GST control)"
same,binding signal,ELK4,"1.62 fold enrichment (6-mer frequency, TF over GST control)"
same,binding signal,ETV2,"1.47 fold enrichment (6-mer frequency, TF over GST control)"
same,binding signal,ELF3,"1.78 fold enrichment (6-mer frequency, TF over GST control)"
same,binding signal,CRX,"1.67 fold enrichment (6-mer frequency, TF over GST control)"
same,binding signal,ETV1,"1.68 fold enrichment (6-mer frequency, TF over GST control)"
